ELG1 genotox = induces genotoxicity in HEK293T cells with luciferase-tagged ELG1 | HEK293T ELG1-luciferase reporter, luminescence, 16 h | Potency, µM (doses to about 46 µM), inactives show at the top dose activity change, positive = activation, actives largely listed as activators | hit rate 1.3% among 330,000 | AID 504466; note: % of control where 0% means no effect; nearly all actives have a fitted effect of over 60% in size
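Screening used a luciferase reporter fused to human ELG1 in HEK293T cells. Luminescence was read on a CCD plate imager after 16 hr exposure and 30 min ONE-Glo incubation.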
ELG1 repair inh = inhibitors of ELG1-dependent DNA repair in HEK293T cells; Potency, µM (series often up to 46.1 µM), without a hit: top-dose activity change, negative = inhibition, usual class: inhibitors; AID 504467; hit rate 2.3% among 330,000; HEK293T ELG1-luciferase reporter, luminescence, 16 h; DNA damage induced by 5-fluorouridine; note: % is set by controls: 0 for no effect and ±100 for the full control effect; nearly all actives have a fitted effect of over 55% in size
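Quantitative HTS, concentration-response format. 2,000 cells/well co-treated with 5-fluorouridine and compound, 16 hr in 5% CO2 at 37 °C; ONE-Glo luminescence read after 30 min.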
NPC1 prom act = NPC1 promoter activation. Huh7 NPC1 promoter luciferase reporter, 24 h. Potency, µM (top dose mostly 9.22 µM), without a hit: at the top dose activation, most hits filed as activators. hit rate 2.4% among 320,000. AID 485313; note: % of control where 0% means no effect; nearly all actives have a fitted effect of over 60% in size
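Compounds in DMSO were transferred onto Huh7 NPC1-luciferase reporter cells pre-incubated 2 h; after 24 h at 37 °C, Amplite reagent was dispensed and luminescence recorded 10 min later.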
SMN2 splice up = SMN2 splice variant enhancement | HEK293 SMN2-luciferase splicing reporter, luminescence, 30-36 h | Potency, µM (titrated, usually from 46.1 µM), for the others: at the highest dose activity change, positive = activation, hits mostly activators | hit rate 2.8% among 210,000 | AID 1458; note: % of control where 0% means no effect; nearly all actives have a fitted effect of over 55% in size
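HEK293 cells carry an SMN2 minigene-luciferase reporter in which exon 7 inclusion puts luciferase in frame. Cells were seeded at 2000 cells/well, attached for 10-12 hours, then exposed to compounds for 30-36 hours at 37C before ONE-Glo luminescence.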
FLuc counter = inhibits or activates purified firefly luciferase, miR-21 counter-screen; purified FLuc, Km substrates, luminescence inhibition; Potency, µM (highest dose often 57.5 µM), inactives show at the top dose activity change, negative = inhibition, most hits filed as inhibitors; hit rate 6.9% among 360,000; AID 588342;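 note: plate controls were vehicle for no effect and reference inhibitor for full effect; nearly all actives have a fitted effect of over 55% in size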
Target sequence (P08659 whole entry, looked up): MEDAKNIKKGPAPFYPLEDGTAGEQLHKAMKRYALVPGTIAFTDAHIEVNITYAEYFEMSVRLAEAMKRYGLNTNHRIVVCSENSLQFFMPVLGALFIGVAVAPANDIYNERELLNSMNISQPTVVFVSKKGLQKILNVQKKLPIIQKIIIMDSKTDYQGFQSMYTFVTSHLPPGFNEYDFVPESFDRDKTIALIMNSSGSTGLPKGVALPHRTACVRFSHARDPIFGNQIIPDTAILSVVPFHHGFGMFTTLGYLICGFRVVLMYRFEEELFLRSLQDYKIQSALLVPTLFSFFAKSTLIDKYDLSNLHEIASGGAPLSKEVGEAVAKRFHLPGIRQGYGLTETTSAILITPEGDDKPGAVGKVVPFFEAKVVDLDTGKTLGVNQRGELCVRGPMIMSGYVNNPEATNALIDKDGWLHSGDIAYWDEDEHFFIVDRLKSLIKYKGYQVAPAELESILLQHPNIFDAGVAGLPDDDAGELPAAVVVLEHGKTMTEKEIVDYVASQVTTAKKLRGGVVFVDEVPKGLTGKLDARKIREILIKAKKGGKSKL
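Purified P. pyralis luciferase (10nM final) with 10uM D-luciferin and 10uM ATP (Km levels) in 50mM Tris acetate pH 7.5, 10mM Mg acetate, 0.01% Tween-20, 0.05% BSA; qHTS 6-point titration, ~60 µM downward; luminescence read.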
Rab9 prom act = activates the Rab9 promoter; AID 485297; hit rate 2.8% among 320,000; Potency, µM (series often up to 9.22 µM), inactives show top-dose activation, negative = inhibition, hits mostly activators; Huh7 Rab9 promoter-luciferase reporter, luminescence, 24 h; note: % of control where 0% means no effect; nearly all actives have a fitted effect of over 60% in size
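Huh7 reporter line, Rab9 promoter upstream of luciferase. Compound exposure 24 h at 37 °C in reduced-serum medium with 10% FBS. Read-out: luminescence.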
Starred values were filed as active, the others as inactive; [ ] = dose if it differs, or a comment. In the library only some 9.3% were active in any assay of this set; here they are far more common. Calls come from the whole dose curve; as a rule, active = well fitted curve in the direction sought with a large enough effect; inconclusive = small, poorly fitted or top-dose-only effect, or another doubt; inactive = no such curve, though single readings can be large; an effect the other way counts as inactive or inconclusive. Potency is the fitted concentration of half-maximal effect.

How did C/C(=N\Nc1nc(C)cc(-c2ccccc2)n1)c1ccc(O)cc1 do in these assays?
ELG1 genotox: -3.1%; ELG1 repair inh: inconclusive; NPC1 prom act: 12.9%; FLuc counter: 4.26µM*; Rab9 prom act: -31.3%

What do the screens show for `CCC(C)(C)C1CCC2(CC1)NC(=O)N(CC(=O)N(C)Cc1ccc3c(c1)OCCO3)C2=O` (configuration not stated)?
ELG1 genotox: -5.0%; ELG1 repair inh: 11.6µM*; NPC1 prom act: -7.1%; FLuc counter: -1.0%; Rab9 prom act: -8.7%

What do the screens show for `Cc1ccc(C)c(NC(=O)CN(C)S(=O)(=O)c2cccc3nsnc23)c1`?
SMN2 splice up: 1.9%; FLuc counter: -1.2%

What do the screens show for `CCN(c1ccc(NC(=O)COC(=O)c2ccc3ccccc3n2)cc1)C(C)C`?
ELG1 genotox: 2.9%; ELG1 repair inh: -5.9%; NPC1 prom act: -3.2%; SMN2 splice up: -12.3%; FLuc counter: 15.1µM*; Rab9 prom act: -1.5%

What do the screens show for `CC(=O)CSc1nnc2c3ccccc3nc(C(C)(C)C)n12`?
ELG1 genotox: inconclusive; ELG1 repair inh: 2.1%; NPC1 prom act: 0.3%; SMN2 splice up: inconclusive; FLuc counter: 0.2%; Rab9 prom act: -5.1%

How did CCc1ccc(C(=O)CN2CCSC2=N)cc1 do in these assays?
ELG1 genotox: inconclusive; ELG1 repair inh: inconclusive; NPC1 prom act: 1.58µM*; SMN2 splice up: inconclusive; FLuc counter: 3.01µM*; Rab9 prom act: 0.708µM*

How did O=C(Nc1cccc(S(=O)(=O)N2CCOCC2)c1)c1ccc(=O)[nH]c1 do in these assays?
ELG1 genotox: -2.7%; ELG1 repair inh: inconclusive

What do the screens show for `O=C(Nc1ccc(Br)cc1)c1cccn1-c1ncc(C(F)(F)F)cc1Cl`?
ELG1 genotox: -1.4%; ELG1 repair inh: 0.1%; NPC1 prom act: 6.1%; SMN2 splice up: 3.4%; FLuc counter: -0.2%; Rab9 prom act: 1.8%

Results for CCOC(=O)C1=C(CC)Nc2ccccc2N=C1NC(=O)c1cc(C)on1 ?
ELG1 genotox: -4.2%; ELG1 repair inh: -8.0%; NPC1 prom act: -5.9%; FLuc counter: 5.6%; Rab9 prom act: 2.7%

What do the screens show for `O=C(/C=C/c1ccccc1)OCN1C(=O)c2ccccc2C1=O`?
ELG1 genotox: 0.0%; ELG1 repair inh: 0.6%; NPC1 prom act: -4.3%; FLuc counter: 3.7%; Rab9 prom act: 0.1%[1.84 µM]

How did Cc1ccc(NC(=O)CSc2nc3ccccc3nc2Cc2ccccc2)c(Cl)c1 do in these assays?
FLuc counter: -8.6%

How did CC1CCCC(C)N1C(=O)c1cc(-c2ccco2)on1 (configuration not stated) do in these assays?
ELG1 genotox: 28.6%; ELG1 repair inh: inconclusive; NPC1 prom act: 2.6%; FLuc counter: -15.5%; Rab9 prom act: 7.9%

What do the screens show for `COC(=O)c1ccccc1NC(=O)COC(=O)c1ccccc1N=Nc1ccc(N(C)C)cc1`?
ELG1 genotox: 0.9%; ELG1 repair inh: inconclusive; NPC1 prom act: 2.0%; SMN2 splice up: inconclusive; FLuc counter: 12µM*; Rab9 prom act: 17.0%

How did Cc1ccccc1NC(=O)Cc1nc(COC(=O)c2cc(Cl)ccc2O)cs1 do in these assays?
ELG1 genotox: -2.2%; ELG1 repair inh: 1.8%; NPC1 prom act: -1.3%; FLuc counter: 3.4%; Rab9 prom act: -7.6%

How did CCSc1ccccc1C(=O)Nc1ccc(-c2nc3ccccc3s2)c(O)c1 do in these assays?
FLuc counter: -2.3%
